Data as given in PubChem BioAssay (NCI).
Compounds without any hit were thinned out: in the full panel of roughly 83,000, 20% have a hit.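 Plates (96-well) were seeded with cells, treated with compound at one concentration, and incubated for 48 hours before percent growth was determined.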 A number with no mark means an inactive call. Activity calls are given as the source filed them. Rule for the calls: active = growth percent below 10; inactive = the rest.

system: SN12C renal; assay: NCI-60 one-dose screen, 48 h (100 = growth as untreated, 0 = no growth, -100 = all killed); conditions: 10 µM unless noted

Compound | growth
Cn1cc(-c2cc3nc(-c4cn(C)c5ncccc45)cc(N)n3n2)c2cc(Cl)ccc21 | -93.8% (active)
CC12CC[C@@H]3[C@]4(C)COC(c5c(F)cccc5F)O[C@@H]4CC[C@@]3(C)[C@@H]1CC(C1=CCOC1=O)O2 (some centres not stated) | 66.6%
Cc1nc(Nc2ncc(C(=O)Nc3c(C)cccc3Cl)s2)cc(N2CCN(CCCNC(=O)COc3ccc(C4CCC(=O)NC4=O)cc3)CC2)n1 (configuration not stated) | 25.2%
Cn1cc(NC(=O)c2cc(NC(=O)c3ccc(/C=C/c4ccccc4)cc3)cn2C)cc1C(=O)NCCCN1CCOCC1 | 43.4%
Cc1ccccc1[C@H]1C(C(=O)c2ccc(Cl)cc2)C2(N[C@@H]1c1ccccc1)C(=O)Nc1ccc(Br)cc12 (some centres not stated) | -82.1% (active)
Brc1ccc(N/N=C/c2c[nH]c3ccc(Br)cc23)nc1 | -22.6% (active)
C=C1CCC2C3(C)COC(c4ccccc4)OC3CCC2(C)C1CC(Sc1ccccc1)C1=CCOC1=O (configuration not stated) | 25.7%
Clc1cccc(N/N=C/c2c[nH]c3ccc(Br)cc23)n1 | -1.39% (active)
COc1c(F)ccc(C(=O)Nc2ccc3nc(NC(=O)C4CCCN(S(=O)(=O)c5cccc(C(F)(F)F)c5)C4)sc3c2)c1F (configuration not stated) | 78.8%
O=c1oc2ccc(Br)cc2cc1C1=CSc2nc3sc4c(c3c(=O)n2N=C1)CCCC4 | 103%
CC(=O)/C=C/c1cccc2c1C(=O)NC(C)(c1cc3cc(Br)ccc3oc1=O)N2 (configuration not stated) | 12.7%
O=c1[nH]c(=O)c2c(-c3cc4ccccc4oc3=O)ccnc2[nH]1 | 81%
